Test results taken from publication PMC4336329 (PLoS ONE, 2015).
The campaign covered roughly 310,000 compounds. About 14,000 (4.5%) showed an effect of 50% or more. The effect is printed as a negative number. Only a selection was taken, and strong results are over-represented in it overall.

Target: human ether-à-go-go-related gene (hERG) potassium channel (human, UniProt Q12809)
Test: primary screen, population patch clamp on CHO cells stably expressing hERG; higher = less effect of the substance
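Further: peak tail current of the secondary pulse compared with the same well before compound.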

Chain of human ether-à-go-go-related gene (hERG) potassium channel (Q12809 whole entry, looked up): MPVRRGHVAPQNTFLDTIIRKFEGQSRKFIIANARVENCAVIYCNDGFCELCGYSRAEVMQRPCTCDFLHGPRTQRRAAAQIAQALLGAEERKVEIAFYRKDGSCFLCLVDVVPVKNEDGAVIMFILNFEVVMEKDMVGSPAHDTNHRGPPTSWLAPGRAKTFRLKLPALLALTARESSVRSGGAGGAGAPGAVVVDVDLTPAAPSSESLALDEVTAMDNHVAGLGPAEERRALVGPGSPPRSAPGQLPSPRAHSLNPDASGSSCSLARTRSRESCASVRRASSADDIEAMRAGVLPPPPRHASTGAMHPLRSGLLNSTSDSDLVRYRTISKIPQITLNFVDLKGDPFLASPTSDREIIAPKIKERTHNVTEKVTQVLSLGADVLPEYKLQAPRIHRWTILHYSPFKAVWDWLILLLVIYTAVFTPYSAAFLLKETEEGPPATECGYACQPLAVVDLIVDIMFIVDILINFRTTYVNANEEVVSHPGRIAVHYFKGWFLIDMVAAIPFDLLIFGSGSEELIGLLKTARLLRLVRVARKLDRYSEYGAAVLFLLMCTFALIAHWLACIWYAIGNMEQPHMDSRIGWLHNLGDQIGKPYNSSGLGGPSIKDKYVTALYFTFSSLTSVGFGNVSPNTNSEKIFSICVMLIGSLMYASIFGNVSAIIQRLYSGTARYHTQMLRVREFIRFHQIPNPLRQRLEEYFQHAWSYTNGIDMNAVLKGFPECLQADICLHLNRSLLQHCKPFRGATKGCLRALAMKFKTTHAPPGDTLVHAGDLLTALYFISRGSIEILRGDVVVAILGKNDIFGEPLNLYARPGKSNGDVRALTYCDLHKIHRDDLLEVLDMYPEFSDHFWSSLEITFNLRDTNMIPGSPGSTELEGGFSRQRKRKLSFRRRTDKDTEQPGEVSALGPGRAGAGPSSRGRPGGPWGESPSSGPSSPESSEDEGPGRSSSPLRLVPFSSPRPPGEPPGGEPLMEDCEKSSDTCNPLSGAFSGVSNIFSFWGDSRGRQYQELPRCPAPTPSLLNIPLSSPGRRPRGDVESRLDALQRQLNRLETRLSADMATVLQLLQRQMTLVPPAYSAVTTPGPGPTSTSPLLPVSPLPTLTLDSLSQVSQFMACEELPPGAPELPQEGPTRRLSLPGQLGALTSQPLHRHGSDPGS

Row | SMILES | hERG current change (%, negative = inhibition) at 10uM
1 | O=C(c1cnn2c(C(F)F)cc(-c3ccccc3)nc12)N1CCCc2ccccc21 | -3.45%
2 | CCCC(=O)NC(=S)Nc1cccc(NC(=O)c2ccccc2)c1 | -1.54%
3 | O=C(O)C(=O)O.O=C(c1ccc(F)cc1)N1CCN(C2CCC(c3ccccc3)CC2)CC1 (stereo not drawn) | -76%
4 | C=CCNC(=S)NC(=O)c1ccc(C)c(Br)c1 | 3.39%
5 | COc1ccc2c(c1)C=C(C(=O)NCc1ccc(Cl)cc1)CO2 | -67%
6 | CC1(C)CC(c2csc(N)n2)CCO1 (stereo not drawn) | 2.95%
7 | C[C@@H](NC(=O)[C@@H]1Cc2ccccc2CN1)C(=O)Nc1ccc2c(c1)OCCO2 | 3.19%
8 | COc1ccc(C2CC(=O)N(CCC[NH+](C)CCc3ccc(OC)c(OC)c3)C2)cc1.O=C([O-])C(=O)[O-] (stereo not drawn) | -74.7%
9 | COC(=O)c1ccc(COC(=O)Cc2n[nH]c(=O)c3ccccc23)cc1 | -1.24%
10 | COc1ccc2c(C)cc(SC3CCOC3=O)nc2c1 (stereo not drawn) | -0.712%
11 | CCOc1ccc2oc(C(=O)N3CCN(c4ccccc4OCC)CC3)c(C)c2c1 | -52.6%
12 | COc1ccc(-c2noc(CCC(=O)NCC3CCN(Cc4cccc(C)c4)CC3)n2)cc1 | -60.3%
13 | O=C(CCCN1C(=O)c2ccccc2C1=O)Nc1cccc(S(=O)(=O)NC2=NCCC2)c1 | 13.5%
14 | Cc1ccc(C)c(-c2ccc(=O)n(Cc3cccc(Br)c3)n2)c1 | 10.7%
15 | COc1ccc(/C(C)=N/Nc2ccc(F)cc2F)c(O)c1 | 6.58%
16 | CCOC(=O)C1(CCOC)CCN(C(=O)Cc2ccc3ccccc3c2)CC1 | -0.72%
17 | O=S(=O)(Nc1cccc2cn[nH]c12)c1ccc(F)cc1 | -5.83%
18 | CCOC(=O)C(Cc1ccc(Cl)cc1Cl)c1ccno1 (stereo not drawn) | 14.3%
19 | CC(=O)c1c(C)[nH]c(C(=O)OCC(=O)Nc2cc(C(F)(F)F)ccc2N2CCOCC2)c1C | -56.1%
20 | Cc1ccccc1C(=O)Nc1c(C(=O)N(CCN(C)C)Cc2ccco2)oc2ccccc12 | -79.7%

Row | SMILES | hERG current change (%, negative = inhibition) at 10uM
21 | Cc1cnc(CN2CCCC(C(=O)c3ccc4c5c(cccc35)CC4)C2)[nH]1 (stereo not drawn) | -31.7%
22 | O=C(NCCS(=O)(=O)N1CCN(c2ccccc2F)CC1)c1ccco1 | -16.5%
23 | CN(CC(=O)Nc1cccc(F)c1)C(=O)c1ccc(N2CCCCCC2)c([N+](=O)[O-])c1 | 17.9%
24 | O=C(N/C(=C\c1ccccc1)C(=O)N1CCOCC1)c1cccc(Br)c1 | 18.8%
25 | CCCN(c1ccccc1F)S(=O)(=O)c1cc(-c2cc(C)no2)ccc1OC | 6.91%
26 | CCOC(=O)N1CCN(C(=O)c2ccc3c(=O)n(Cc4ccc(Cl)cc4)c(=S)[nH]c3c2)CC1 | 4.36%
27 | CC(C)(Oc1ccc(Cl)cc1)C(=O)NCCCn1ccnc1 | -21.2%
28 | O=C(CCN1C(=O)c2ccccc2C1=O)Nn1cnnc1 | -0.368%
29 | CCN(CC)CCOC(=O)c1ccc2c(c1)OCCO2.Cl | -11.4%
30 | O=C(O)c1cccc(NC2=Nc3cccc4cccc2c34)c1 | 14.3%
31 | O=C(O)c1ccc(NS(=O)(=O)c2ccc(NC(=O)c3ccccc3Cl)cc2)cc1 | 19%
32 | CCN1C(=O)C(CC(=O)Nc2ccc(OC)cc2)N(CCc2ccc(F)cc2)C1=S (stereo not drawn) | -6.48%
33 | Cn1nnnc1SCC(=O)Nc1nn(-c2ccccc2)nc1C(N)=O | -13.8%
34 | COc1ccccc1CCc1nnc(CCC(=O)N(C)Cc2cccc3cnccc23)o1 | -35.3%
35 | CCOc1cc(CN2CCC(CO)(Cc3cccc(C(F)(F)F)c3)CC2)ccc1OC | -76.6%
36 | COc1cccc(CC2(CO)CCCN(Cc3[nH]c4ccc(C)cc4c3C)C2)c1 (stereo not drawn) | -74.7%
37 | C=CCn1c(O)c(C(C)=NCC2CCCO2)c(=O)[nH]c1=O (stereo not drawn) | -6.3%
38 | COc1ccccc1CNC(=O)c1cc(-c2ccncc2)nc2c(Cl)cccc12 | 10.5%
39 | COc1ccc2oc(C(=O)NN3C(C)CCCC3C)c(C)c2c1 (stereo not drawn) | 16.1%
40 | O=c1[nH]c(=S)[nH]c(O)c1N=Nc1cccc(S(=O)(=O)N2CCOCC2)c1 | 9.03%

Row | SMILES | hERG current change (%, negative = inhibition) at 10uM
41 | C=CCN1C(=O)C(CC(=O)O)SC1=Nc1c(C)n(C)n(-c2ccccc2)c1=O (stereo not drawn) | 1.73%
42 | O=C(Nc1ccccc1NC(=O)NC1CCCCC1)NC1CCCCC1 | 0.961%
43 | CCn1c(SC(C)C(=O)NCC2CCCO2)nc2scc(-c3ccccc3)c2c1=O (stereo not drawn) | -28.7%
44 | O=C(Nc1c2c(nn1-c1ccc(F)cc1)CS(=O)C2)c1ccco1 (stereo not drawn) | -21.4%
45 | Cl.O=C(NN1CCN(Cc2ccccc2Cl)CC1)c1ccc(Br)cc1 | 18.3%
46 | Cc1cc(C)c(NC(=O)CCCOC(=O)C2=COCCO2)c(C)c1 | 16.1%
47 | O=C(Nc1ccc(N2CCOCC2)cc1N1CCOCC1)c1ccc([N+](=O)[O-])cc1 | 2.51%
48 | Cc1onc(-c2ccccc2)c1C(=O)OCc1nnc(-c2ccccc2)o1 | -15.6%
49 | CO/N=C/c1ccc(N2CCN(C(=O)c3ccc(Cl)cc3Cl)CC2)c([N+](=O)[O-])c1 | -53.1%
50 | O=C1CCC(C(=O)N2CCN(c3ccccc3Cl)CC2)CN1CC1CCCCC1 (stereo not drawn) | -72.2%
51 | O=C(CCCOc1ccc(Cl)cc1Cl)Nc1ccccn1 | 24.2%
52 | Cl.Fc1ccccc1COc1ccc(Br)cc1CNCc1cccnc1 | -70.2%
53 | COc1ccc(-c2cc(C(=O)N3CCCCCC3)no2)cc1OC | 7.06%
54 | Cc1c(CN2CCC(CO)(Cc3cccc(C(F)(F)F)c3)CC2)c2ccccc2n1C | -47.2%
55 | CCCc1c(C)nc(N2CCN(c3ccccc3OC)CC2)[nH]c1=O | 25.2%
56 | CC(=O)Nc1ccc2nc(-c3ccco3)[nH]c2c1 | 7.99%
57 | Cc1c(N/C(=N/S(=O)(=O)c2ccc(F)cc2)c2ccccc2)c(=O)n(-c2ccccc2)n1C | 0.39%
58 | CCN(CC#CCC(O)(c1ccccc1)C1CCCC1)C(C)C.Cl (stereo not drawn) | -18.9%
59 | OCCN1CCN(c2ncnc3c2c(-c2ccccc2)cn3-c2ccc(F)cc2)CC1 | -74.3%
60 | CC(C)CCNC(=O)CN(Cc1ccccc1)C(=O)CCC(=O)Nc1ccccn1 | -19.7%
